Bioassay records deposited in PubChem BioAssay by several laboratories.
CendR NRP1 mod – modulators of CendR peptide binding to NRP-1, primary screen, biochemical, fluorescence polarization, uHTS; inhibition, % at 25 µM; Neuropilin-1 (Homo sapiens), O14786; 360,000 compounds, 0.85% hits; FAM-RPARPAR peptide binding to NRP-1; AID 602438, 2012;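 active = inhibition or corrected inhibition above about 18%, plus a signal ratio from 0.5 to 1.5, limit read from the data, passing the limit was not always enough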
FID counter – compounds displacing fluorescent DNA intercalator, primary screen, artefact control for HCV NS3 helicase inhibitor project, biochemical, FID fluorescence; DNA fluorescent intercalator displacement; inhibition, % at 7.9 µM; 290,000 compounds, 0.17% hits; in the data active = inhibition above about 37%;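 note: 0% = vehicle and 100% = reference compound; higher means more ethidium bromide displaced from hairpin DNA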
N-glyco inh – increase of ERlucT glycosylation luciferase signal, primary screen, N-linked glycosylation inhibitor project, D54 ERlucT cells, luminescence, set 2; D54 ERlucT glycosylation luciferase reporter, 24 h; percent of 100 nM tunicamycin response; reporter increase, % at 12.5 µM; 360,000 compounds, 0.23% hits; AID 588692, 2011;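 active = mean luciferase reporter signal, scaled so untreated is 0 and the glycosylation-blocking control 100, at or above a set limit in every replicate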;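 note: luciferase carries N-glycosylation sites so blocking glycosylation raises the light; 0% = median of neutral control wells and 100% = median of 100 nM tunicamycin wells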
RAD52 inh – RAD52 DNA annealing inhibitors, primary screen, biochemical, FRET, single point, set 2. recombinant RAD52 DNA annealing, FRET fluorescence. inhibition, % at 18.7 µM. DNA repair protein RAD52 homolog (Homo sapiens), P43351. 360,000 compounds, 0.46% hits;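 active = every replicate showing at least 50% inhibition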
RAD54 inh – inhibitors of human RAD54 branch migration, primary screen, biochemical, fluorescence, single point. DNA repair and recombination protein RAD54-like (Homo sapiens), Q92698. RAD54 Holliday junction branch migration, FAM/BHQ fluorescence. inhibition, % at 10.4 µM. 360,000 compounds, 0.14% hits. AID 602329, 2012;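 active = mean normalized replicate activity at least 40 and at least half of replicates scoring 40 or more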;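 note: 0% = median of neutral control wells and 100% = median of positive control wells; inhibitors cause a drop in the FAM fluorescence signal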
miR122 inh – miR-122 Renilla sensor signal increase in Huh7, primary screen, miR-122 inhibitor project, cell-based, single point, plate reader. activation (reporter increase), % at 12.5 µM. 340,000 compounds, 0.3% hits. Huh7 miR-122 Renilla luciferase sensor, 48 h; neutral wells = 0, positive control = 100;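 active = mean replicate activation score at least 90 and every replicate individually at or above 90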;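 note: higher luciferase means less miR-122 activity so hits act as miR-122 inhibitors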
DNA binder FP – DNA-binding compounds via dye displacement, dose response, artefact control for RAD52 inhibitor project, biochemical, fluorescence polarization, cherry-pick | AC50, µM | Salmon sperm DNA/acridine orange FP displacement | shares compounds with RAD52 inh | 1,000 compounds, 8% hits | AID 652128, 2013;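 active = fitted half-maximal concentration for signal loss at or below twice the highest dose tested, in every separate run, actives reach about 64 µM in these data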
Active calls of the source: *; [ ] = remark or other dose. Only some compounds are listed: those with a hit (about 1.5% of all), similar ones and a draw of the others.

How did O=c1[nH]c2ccccc2n1C1CCN(Cc2ccc(-c3[nH]c4cc5ncnc5cc4nc3-c3ccccc3)cc2)CC1 do in these assays?
CendR NRP1 mod: -17; RAD52 inh: 54*; DNA binder FP: inactive

How did Cc1cccc(-n2c(/C=C/c3ccc([N+](=O)[O-])o3)nc3ccccc3c2=O)c1 do in these assays?
CendR NRP1 mod: 98; FID counter: -20; N-glyco inh: -18; RAD52 inh: -139; RAD54 inh: -7; miR122 inh: 4

What do the screens show for `CC[N+](C)(CC)CCCCOc1ccc2c(c1)C(=O)c1cc(OCCCC[N+](C)(CC)CC)ccc1-2`?
CendR NRP1 mod: -3; FID counter: 88*; N-glyco inh: 3; RAD52 inh: 105*; RAD54 inh: 99*; miR122 inh: -4; DNA binder FP: 19µM*

How did CCCOC(=O)c1ccccc1C(=O)OCCC do in these assays?
CendR NRP1 mod: 7; N-glyco inh: -1; RAD52 inh: -12; RAD54 inh: -11; miR122 inh: -4

How did C=CCN1C(=S)N[C@@H]2c3ccccc3O[C@@]1(C)[C@@H]2C(=O)OCC do in these assays?
RAD52 inh: 15; RAD54 inh: 7
